Measured values from PubChem BioAssay.
Where “and” joins values, the source holds several entries; their conditions need not be identical. Equal entries are not always repeated. For part of these data: Entries with a potency or affinity are not part of this list. Calls of active or inactive are those of the source.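 The calls were made as follows, unless noted: active = compounds killing one labelled cell type while sparing the other, by normalised counts and ratio limits, not self-fluorescent; inactive = the rest.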

What was measured:
[1] = biological target: 6-phosphogluconate dehydrogenase, decarboxylating (Homo sapiens) (UniProt P52209); experiment: inhibition of human phosphogluconate dehydrogenase – biochemical, recombinant enzyme, NADPH absorbance, primary screen (AID 1159550;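 active = at least 20% inhibition of 6-phosphogluconate dehydrogenase activity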); settings: recombinant 6PGD, NADPH absorbance 341 nm; at 10 µM; stronger effect = higher value
[2] = EMT-state selective cytotoxicity in co-culture – imaging, PC-3E GFP, TEM4-18 mCherry, primary screen (AID 1345086); settings: PC-3E GFP / TEM4-18 mCherry co-culture, imaging cell counts, at 1 µM; for red/green cell ratio (normalised): actives lie on both sides, counts scaled to control wells, 1 = unselective;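 as to all read-outs here: cells exposed to compound for 72 h before imaging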;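 as to red/green cell ratio (normalised): normalised mesenchymal count divided by normalised epithelial count so high means epithelial killing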
[3] = blockers of polyQ-driven CASP3 activation – cell-based (AID 1583); settings: polyglutamine-induced caspase-3 activation, cell assay; stronger effect = higher value;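 tested at 10 µM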
[4] = yeast 75Q aggregation reduction – 75Q-TubU reporter (AID 1593); settings: Yeast 75Q polyglutamine aggregation reporter
[5] = restoration of touch response, mutant HTT neurons – whole organism, C. elegans mechanosensory neurons, N-terminal huntingtin (AID 1599); settings: C. elegans polyQ-huntingtin mechanosensory neurons, stronger effect = higher value
[6] = blockers of cytochrome c efflux from mitochondria – biochemical, purified mitochondria (AID 1603); settings: stronger effect = lower value;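 also: mouse liver mitochondria challenged with calcium chloride; signal normalized to the plate average as 100%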
[7] = polyglutamine aggregate formation blockers (AID 1604); settings: polyglutamine-induced protein aggregation inhibition assay; stronger effect = higher value; tested at 2.5 µM
[8] = glutamate transport activators, MN-1 cells, MN-1 cell line (AID 1612); settings: MN-1 motor neuron cells, stronger effect = higher value;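 also: tested at 1 µM final; 0% = mean of DMSO vehicle wells on each plate; positive means more glutamate uptake than control and negative means less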
[9] = GFP-Q80 aggregate reduction, neuronal-like cells, cell-based, NGF-treated PC12, GFPQ80 (AID 1614); settings: PC12 NGF-treated GFP-polyQ80 inclusion reduction;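 also: lower means fewer inclusions and 0 means no inclusions at all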
[10] = 75Q-TubH aggregate inhibition, S. cerevisiae, yeast (AID 1616); settings: S. cerevisiae 75Q-TubH polyglutamine aggregation suppression; stronger effect = higher value
[11] = P. berghei load reduction in hepatocytes – cell-based, HepG2, luciferase luminescence, HepG2 viability, primary screen (AID 624349; in the data active = parasite load remaining mostly below about 12%, no sharp cut-off; inactive = mostly above about 10%;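 also: 100% = mean of DMSO negative control wells on the same plate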); settings: P. berghei liver stage in HepG2, luciferase luminescence, concentration not given here; parasite load remaining: stronger effect = lower value; viability: measured here: HepG2 viability without parasites
[12] = viability loss with induced miR-34 in A549 – imaging, A549 dox-inducible miR-34, nuclei and caspase counts, primary screen (AID 1347080;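 active = compounds whose cell count with miR-34 switched on is under 0.7 times the count with it off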); settings: A549 miR-34 inducible, Hoechst nuclei count, 48 h
[13] = biological target: NAD(+) hydrolase SARM1 (Homo sapiens) (UniProt Q6SZW1); experiment: blocking NAD cleavage by SARM1 SAM-TIR – cell lysate, NAD-Glo luminescence (AID 1508614;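 active = compound whose remaining NAD level is above about 45 nM, limit read from the data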;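 also: higher remaining NAD means stronger inhibition of SARM1 NADase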); settings: SAM-TIR HEK293T lysate NADase, at 1 µM, stronger effect = higher value
[14] = biological target: Mitogen-activated protein kinase 7 (Homo sapiens) (UniProt Q13164); experiment: Gal4-ERK5 driven luciferase induction – cell-based, HTS, primary screen (AID 1508626;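 active = luciferase signal above three times the same-plate solvent-only control wells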;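 also: luciferase driven by Gal4-ERK5 fusion binding five Gal4 sites before minimal TATA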); settings: HeLa Gal4-ERK5 transactivation, 18 h, at 5 µM, stronger effect = higher value
[15] = compounds altering circadian rhythm period length – cell-based, LOPAC library, luminescence reporter (AID 2774; call rule not given here;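 also: values are relative to mean of DMSO wells on each plate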); settings: circadian reporter cells, at 7 µM, actives lie on both sides
[16] = test system: Hepatitis C virus NS3 helicase; experiment: blockers of NS3h binding to ssDNA – biochemical, fluorescence polarization, LOPAC1280 library, primary screen (AID 687035; in the data active = inhibition above about 37%); settings: Purified HCV NS3 helicase, Cy5-dT15 ssDNA binding fluorescence polarization; stronger effect = higher value; concentration not given here
[17] = blockers of cellular phospholipid synthesis – cell-based, LOPAC library, screen 4, primary screen (AID 1347384; call rule not given here); settings: animal cells, phospholipid biosynthesis inhibition screen; at 10 µM
[18] = MELAS cybrid and Rieske KO viability enhancers – cell-based, MELAS cybrids, Rieske KO mouse fibroblasts, CellTiter-Glo, primary screen (AID 1508586;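 active = mean z-score across replicates of 1.96 or higher in either the MELAS or the Rieske mutant cell line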;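 also: z relative to plate mean and SD of compound and empty wells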); settings: low glucose
[19] = galactose survival enhancers in mitochondrial complex I cybrids – cell-based, galactose medium, ATP luminescence, primary screen (AID 1645843;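 active = z-score of at least 1.8 in each of two replicates, scored against plate mean and spread of sample wells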;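 also: positive z means more ATP and so rescue of galactose-driven cybrid death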); settings: complex I mutant cybrid cells, 72 h, stronger effect = higher value
[20] = measured here: epithelial PC-3E GFP cell survival
[21] = measured here: mesenchymal TEM4-18 mCherry cell survival
[22] = stronger effect = lower value, cell number ratio, induced over uninduced
[23] = measured here: relative caspase fold change +Dox/-Dox
[24] = measured here: total cells with miR-34 induction, stronger effect = lower value
[25] = measured here: total cells without miR-34 induction

Mitogen-activated protein kinase 7 (Homo sapiens), sequence (Q13164 whole entry, looked up, the tested form may be a part): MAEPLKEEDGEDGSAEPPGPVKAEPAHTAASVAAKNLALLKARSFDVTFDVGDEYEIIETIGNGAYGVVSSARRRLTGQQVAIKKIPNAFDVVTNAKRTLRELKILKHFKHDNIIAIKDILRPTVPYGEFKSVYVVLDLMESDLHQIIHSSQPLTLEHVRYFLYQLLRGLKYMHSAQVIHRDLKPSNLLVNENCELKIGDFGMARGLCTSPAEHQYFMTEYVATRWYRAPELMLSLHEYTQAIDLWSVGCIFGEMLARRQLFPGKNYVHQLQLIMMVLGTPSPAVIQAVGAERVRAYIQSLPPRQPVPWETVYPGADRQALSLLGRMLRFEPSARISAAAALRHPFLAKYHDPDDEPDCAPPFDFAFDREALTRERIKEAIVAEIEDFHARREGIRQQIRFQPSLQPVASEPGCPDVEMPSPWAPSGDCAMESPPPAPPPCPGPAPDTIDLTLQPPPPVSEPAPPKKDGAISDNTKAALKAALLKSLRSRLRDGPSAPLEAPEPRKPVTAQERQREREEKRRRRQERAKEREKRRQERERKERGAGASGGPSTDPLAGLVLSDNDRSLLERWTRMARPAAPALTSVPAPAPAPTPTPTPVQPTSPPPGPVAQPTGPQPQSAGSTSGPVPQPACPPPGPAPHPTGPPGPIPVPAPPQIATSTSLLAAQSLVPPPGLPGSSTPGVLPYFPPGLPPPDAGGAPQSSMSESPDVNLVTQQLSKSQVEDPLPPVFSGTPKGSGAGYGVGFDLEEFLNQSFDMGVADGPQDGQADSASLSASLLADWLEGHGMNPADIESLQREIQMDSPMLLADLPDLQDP
6-phosphogluconate dehydrogenase, decarboxylating (Homo sapiens), sequence (P52209 whole entry, looked up): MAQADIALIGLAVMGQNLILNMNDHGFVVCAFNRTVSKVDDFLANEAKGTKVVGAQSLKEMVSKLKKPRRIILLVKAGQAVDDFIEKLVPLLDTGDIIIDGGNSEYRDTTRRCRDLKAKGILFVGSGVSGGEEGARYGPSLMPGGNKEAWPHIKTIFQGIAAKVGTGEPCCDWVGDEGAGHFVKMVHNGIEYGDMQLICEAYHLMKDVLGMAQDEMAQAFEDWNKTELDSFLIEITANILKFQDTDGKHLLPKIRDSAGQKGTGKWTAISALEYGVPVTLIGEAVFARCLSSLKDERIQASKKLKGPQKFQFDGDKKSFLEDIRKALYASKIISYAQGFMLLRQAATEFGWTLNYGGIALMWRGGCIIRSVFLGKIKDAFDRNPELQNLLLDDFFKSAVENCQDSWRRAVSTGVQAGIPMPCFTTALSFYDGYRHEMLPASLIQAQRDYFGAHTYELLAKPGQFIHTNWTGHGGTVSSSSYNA
NAD(+) hydrolase SARM1 (Homo sapiens), sequence (Q6SZW1 whole entry, looked up, the tested form may be a part): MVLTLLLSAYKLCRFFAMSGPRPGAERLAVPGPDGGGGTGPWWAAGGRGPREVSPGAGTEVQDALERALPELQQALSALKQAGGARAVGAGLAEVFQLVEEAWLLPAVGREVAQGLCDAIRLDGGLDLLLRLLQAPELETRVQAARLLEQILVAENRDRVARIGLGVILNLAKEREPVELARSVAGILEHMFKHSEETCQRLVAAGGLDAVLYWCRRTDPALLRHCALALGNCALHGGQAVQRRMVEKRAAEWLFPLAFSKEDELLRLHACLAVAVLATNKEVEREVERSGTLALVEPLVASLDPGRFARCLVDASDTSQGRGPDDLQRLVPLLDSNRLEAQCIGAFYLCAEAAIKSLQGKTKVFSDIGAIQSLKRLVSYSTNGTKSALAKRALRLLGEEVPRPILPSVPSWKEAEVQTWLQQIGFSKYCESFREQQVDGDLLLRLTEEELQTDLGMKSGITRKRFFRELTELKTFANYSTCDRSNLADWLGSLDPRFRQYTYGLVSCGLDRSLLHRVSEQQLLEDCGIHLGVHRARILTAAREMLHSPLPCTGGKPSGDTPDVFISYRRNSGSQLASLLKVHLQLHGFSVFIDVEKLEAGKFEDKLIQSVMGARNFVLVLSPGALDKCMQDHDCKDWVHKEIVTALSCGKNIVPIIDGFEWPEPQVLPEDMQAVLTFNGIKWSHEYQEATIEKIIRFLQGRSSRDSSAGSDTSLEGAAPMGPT

For COc1cc2c(cc1OC)C1C(=O)c3c(cc4c(c3O)C=CC(C)(C)O4)OC1CO2 (stereo not drawn), which inhibition [1] is on record?
Its inhibition is 7.64% (inactive).

What about the red/green cell ratio (normalised) [2] of the same molecule?
The red/green cell ratio (normalised) was 0.76 (inactive).

And the normalised cell number [2, 20]?
The normalised cell number was 1.04.

And the normalised cell number [2, 21]?
Its normalised cell number is 0.79.

Which results are given for COc1cc(OC)c(-c2c(OC)cc(OC)cc2OC)c(OC)c1?
inhibition [1]: 11.7% (inactive); red/green cell ratio (normalised) [2]: 1.06 (inactive); normalised cell number [2, 20]: 0.99; normalised cell number [2, 21]: 1.04

For COc1cccc(-c2cc(=O)c3cc(OC)ccc3o2)c1, which inhibition [1] is on record?
Its inhibition is -1.86% (inactive).

What about the red/green cell ratio (normalised) [2] of the same molecule?
The red/green cell ratio (normalised) was 1.05 (inactive).

And the normalised cell number [2, 20]?
The normalised cell number was 0.89.

What about the normalised cell number [2, 21] of the same molecule?
The normalised cell number was 0.94.

With CC1CC[C@@]2(OC1)O[C@H]1CC3C4CC[C@@H]5C[C@@H](O)CC[C@]5(C)C4CC[C@]3(C)[C@H]1[C@@H]2C (stereo partly drawn) as the molecule, how does the inhibition [1] read?
Its inhibition is -2.11% (inactive).

And the red/green cell ratio (normalised) [2]?
The red/green cell ratio (normalised) was 1.16 (inactive).

What about the normalised cell number [2, 20] of the same molecule?
The normalised cell number was 1.03.

What about the normalised cell number [2, 21] of the same molecule?
The normalised cell number was 1.2.

For CCCCCCCC/C=C/CCCCCCCCOP(=O)([O-])OCC[N+](C)(C)C, which inhibition [1] is on record?
Its inhibition is 17.1% (inactive).

What about the red/green cell ratio (normalised) [2] of the same molecule?
Its red/green cell ratio (normalised) is 0.71 (inactive).

And the normalised cell number [2, 20]?
The normalised cell number was 1.36.

And the normalised cell number [2, 21]?
Its normalised cell number is 0.96.

For OCc1ccccc1O[C@@H]1O[C@H](CO)[C@@H](O)[C@H](O)[C@H]1O, which inhibition [3] is on record?
The inhibition was -10.9%.

What about the score [4] of the same molecule?
The score was 1.23.

What about the rescue above control [5] of the same molecule?
The rescue above control was -13.2.

And the cytochrome c release ratio [6]?
The cytochrome c release ratio was 0.94.

What about the inhibition of aggregation [7] of the same molecule?
Its inhibition of aggregation is 25.2%.

And the glutamate uptake change [8]?
The glutamate uptake change was -4.1%.

What about the inclusion score [9] of the same molecule?
Its inclusion score is 2.

What about the aggregation suppression score [10] of the same molecule?
Its aggregation suppression score is 1.3.

What about the parasite load remaining [11] of the same molecule?
The parasite load remaining was 107% (inactive) and 32.5% (inactive).

And the viability [11]?
The viability was 66.8% and 91.3%.

What about the inhibition [1] of the same molecule?
Its inhibition is 16.9% (inactive).

And the red/green cell ratio (normalised) [2]?
The red/green cell ratio (normalised) was 0.91 (inactive).

And the normalised cell number [2, 20]?
The normalised cell number was 0.63.

And the normalised cell number [2, 21]?
Its normalised cell number is 0.57.

And the fold change [12, 22]?
The fold change was 0.934 (inactive).

What about the fold change [12, 23] of the same molecule?
The fold change was 2.93.

And the cell count [12, 24]?
Its cell count is 12100.

And the cell count [12, 25]?
The cell count was 13000.

And the remaining NAD [13]?
The remaining NAD was 10 nM (inactive).

What about the luciferase signal [14] of the same molecule?
The luciferase signal was 72 AU (inactive).

Which results are given for C1CCc2nnnn2CC1?
period change [15]: -0.075 h (inactive); parasite load remaining [11]: 23.8% (inactive) and 86.6% (inactive) and 79.3% (inactive); viability [11]: 50.2% and 91.9% and 103%; inhibition [16]: -2% (inactive); inhibition [1]: 10.8% (inactive); red/green cell ratio (normalised) [2]: 1.25 (inactive); normalised cell number [2, 20]: 1.11; normalised cell number [2, 21]: 1.38; outcome [17]: inactive; z-score ([18]; MELAS cybrid survival, CellTiter-Glo 48 h, stronger effect = higher value): -0.00315 (inactive); z-score ([18]; Rieske KO mouse fibroblast survival, CellTiter-Glo 72 h): -0.232; remaining NAD [13]: 10 nM (inactive); luciferase signal [14]: 96 AU (inactive); z-score [19]: 0.7 (inactive) and 0.6 (inactive)

What does the source list for O=C1C[C@@H](c2ccc(O)cc2)Oc2cc(O)cc(O)c21?
inhibition [3]: 11.6%; score [4]: 1.28; rescue above control [5]: -15.8; cytochrome c release ratio [6]: 1.08; inhibition of aggregation [7]: 57.7%; glutamate uptake change [8]: 9.95%; inclusion score [9]: 2; aggregation suppression score [10]: 1.04; inhibition [1]: -3.37% (inactive); red/green cell ratio (normalised) [2]: 1.16 (inactive); normalised cell number [2, 20]: 0.96; normalised cell number [2, 21]: 1.12; luciferase signal [14]: 40 AU (inactive)

What does the source list for COc1ccc2cc1Oc1ccc(cc1)C[C@H]1c3cc(c(OC)cc3CCN1C)Oc1c(OC)c(OC)cc3c1[C@H](C2)N(C)CC3?
parasite load remaining [11]: 84.6% (inactive); viability [11]: 98.6%; inhibition [1]: 19.5% (inactive); red/green cell ratio (normalised) [2]: 0.86 (inactive); normalised cell number [2, 20]: 1.08; normalised cell number [2, 21]: 0.93; fold change [12, 22]: 0.882 (inactive) and 1.13 (inactive); fold change [12, 23]: 1.24 and 1.19; cell count [12, 24]: 7200 and 3450; cell count [12, 25]: 8160 and 3060; luciferase signal [14]: 68 AU (inactive)
